Assay outcomes: PubChem BioAssay, several laboratories
CHT block – inhibitors of human choline transporter CHT | High affinity choline transporter 1 (Homo sapiens), Q9GZV3 | CHT-expressing cells, membrane potential dye, choline response; hits give low values | B-score at 10 µM | 0.86% of 310,000 active | AID 488975, 2010;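 active = B-score over 3 SD under the library average, and starting fluorescence ratio not unusually high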;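 note: choline stimulus applied at its EC90 after an EC20 pre-addition; B-score computed on integrated fluorescence ratio after choline addition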
Target sequence (Q9GZV3 whole entry, looked up): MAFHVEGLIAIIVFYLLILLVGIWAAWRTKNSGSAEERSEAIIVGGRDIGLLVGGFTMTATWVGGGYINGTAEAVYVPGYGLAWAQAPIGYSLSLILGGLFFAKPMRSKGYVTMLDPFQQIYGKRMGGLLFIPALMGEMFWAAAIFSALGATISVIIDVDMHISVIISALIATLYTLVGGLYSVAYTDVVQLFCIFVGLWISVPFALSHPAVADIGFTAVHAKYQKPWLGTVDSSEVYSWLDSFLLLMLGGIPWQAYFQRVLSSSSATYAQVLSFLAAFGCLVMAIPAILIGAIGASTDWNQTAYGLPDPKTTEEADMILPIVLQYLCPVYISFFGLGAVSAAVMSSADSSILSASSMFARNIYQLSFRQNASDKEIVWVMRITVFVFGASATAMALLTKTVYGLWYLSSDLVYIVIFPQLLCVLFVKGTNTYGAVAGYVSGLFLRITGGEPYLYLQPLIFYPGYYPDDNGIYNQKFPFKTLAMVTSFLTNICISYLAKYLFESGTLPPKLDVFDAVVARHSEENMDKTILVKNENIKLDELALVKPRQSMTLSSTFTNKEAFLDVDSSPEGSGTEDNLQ
CHT PAM – CHT positive allosteric modulators, primary screen, cell-based, membrane potential dye, choline EC20 | High affinity choline transporter 1 (Homo sapiens), Q9GZV3 | CHT-expressing cells; hits give high values; LV-AA mutant CHT in HEK293 cells | B-score at 10 µM | 0.49% of 310,000 active | AID 488977, 2010;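 active = initial fluorescence not abnormally high and integrated response B-score, plate-corrected, over 3 SD above library mean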
EP2 mod – EP2 receptor modulators, cAMP readout, primary screen, cell-based, HTRF cAMP, PGE2 stimulation; EP2-expressing cells, cAMP HTRF FRET, PGE2 co-stimulation; induction, % at 25 µM; 0.83% of 260,000 active; AID 940, 2007;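 active = compounds whose cAMP rise, as percent of the full-agonist control response, exceeds 60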;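 note: rat C6 glioma line stably carrying human EP2 under a CMV promoter; the protocol text gives 20 µM as final concentration; 100% = response of wells given 1 µM PGE2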
PGE2 EP2 inh – human EP2 receptor antagonists, primary screen, TR-FRET cAMP, C6 glioma cells | Prostaglandin E2 receptor EP2 subtype (Homo sapiens), P43116 | C6 glioma cells expressing human EP2; cells stimulated with saturating PGE2 | inhibition, % at 25 µM | 0.52% of 260,000 active | AID 1422, 2008;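 active = percent inhibition above 40 after rounding to a whole number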;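 note: rat C6 glioma host cells with rolipram phosphodiesterase inhibitor present; the protocol text gives 20 µM as final concentration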
CHT act confirm – CHT activators, confirmation, cell-based, membrane potential dye, duplicate. shares compounds with CHT PAM. CHT-expressing cells, membrane potential dye fluorescence (FDSS); % of choline EC20–EC90 response window; HEK293 expressing CHT LV-AA mutant; choline added at its EC20. activation, % at 10 µM. 91% of 2,500 active;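 active = primary screen active, with duplicate mean activation above negative control mean plus 3 SD, cut at about 11% in these data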
HEK293 MP dye – membrane potential response in parental HEK293 cells, counter-screen for CHT activator project, cell-based, membrane potential dye; 62% of 2,500 active; shares compounds with CHT PAM; membrane potential dye fluorescence (FDSS); measured after EC20 choline addition; AID 623908, 2012; ratio readout change at 10 µM, hits read low;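 active = duplicate-averaged ratio beyond 3 SD from buffer wells, up or down, though filed actives are nearly all decreases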
Active calls of the source: *; i = inactive; x = not tested or not shown. An excerpt weighted towards active compounds, which were near 2.1% of everything screened.

SMILES	CHT block	CHT PAM	EP2 mod	PGE2 EP2 inh	CHT act confirm	HEK293 MP dye
C(#Cc1ccccc1)C[N+]1(CC#Cc2ccccc2)CCCC1	i	i	-17	9	x	x
CN(C)CCn1c(NCc2ccc3c(c2)OCO3)nc2ccccc21	i	i	x	x	x	x
CC(C)Nc1oc(Cc2cccc3ccccc23)nc1C#N	i	i	-10	10	x	x
CC(C)c1nc(N2CCN(C(=O)c3ccco3)CC2)c(C#N)c2c1COC(C)(C)C2	i	6.6*	x	x	23*	i
CN(C)S(=O)(=O)N(CC(=O)NCCSCc1ccc(Cl)cc1)c1ccccc1	i	8*	11	3	1	i
COCCN1Cc2cccc(C(=O)Nc3cccnc3)c2C1=O	i	6.5*	-2	x	40*	-41*
CCOC(=O)c1c(CNc2ccncc2)n(C)c2cc(Br)c(O)cc12	i	11*	2	12	52*	-51*
CC(C)c1nc(SCC(=O)Nc2nc3c(s2)CCCC3)c2ccccc2n1	i	9*	37	8	28*	i
CCCn1c2ccccc2c2cnn(CC(=O)N(CC)CC)c(=O)c21	i	i	x	x	x	x
CCCn1c(NCc2ccc3c(c2)OCO3)nc2ccccc21	i	i	7	5	20*	-24*
COC(=O)CNC(c1ccccc1)c1cc(Br)ccc1N (stereo unspecified)	i	i	33	5	x	x
O=C(O)c1ccccc1NS(=O)(=O)c1ccc2[nH]c(=O)oc2c1	x	x	7	7	x	x
CC1(C)CC2C1CC[C@]1(C)CCC3C(C(=O)O)CC(=O)O[C@@]32C1 (stereo partly specified)	x	x	23	15	x	x
Cc1ccc(N=C(NOCc2ccc(Cl)cc2Cl)c2nonc2N)c(C)c1	i	8.8*	55	5	28*	i
c1ccc(CCn2nnnc2CN2CCCc3ccccc32)cc1	i	7.3*	27	6	8	i
COCCNc1cc(C)nc2c3c(C)cc(C)nc3nn12	i	i	28	7	55*	-65*
CN(C)c1ccc(Nc2nc(N)c3ccccc3n2)cc1	i	7.4*	x	x	49*	-75*
O=c1cc(-c2ccccc2)oc2ccc(O)cc12	i	i	-6	9	x	x
Cc1cc(NCCCn2ccnc2)n2nc(C)c(-c3ccccc3)c2n1	i	8.5*	-18	1	47*	-57*
COc1ccc(N2CCN(c3oc(COc4ccc(Cl)cc4)nc3C#N)CC2)cc1	i	8*	-44	19	36*	i
CCOc1ccccc1N1CC(C(=O)Nc2ccccc2N2CCCC2)CC1=O (stereo unspecified)	i	i	x	x	x	x
O=c1[nH]ncc(N2CCN(C(c3ccccc3)c3ccccc3)CC2)c1Cl	i	i	56	7	x	x
O=[N+]([O-])c1cccc(-c2cc3cccc[n+]3cc2-c2cccc([N+](=O)[O-])c2)c1	i	14*	12	13	77*	-75*
COCCN1Cc2cccc(C(=O)NCc3ccccc3OC)c2C1=O	i	i	21	13	x	x
O=C(COc1cccc2cccnc12)N/N=C1\SCC(=O)N1Cc1ccco1	i	7.2*	-3	6	66*	-55*
SMILES	CHT block	CHT PAM	EP2 mod	PGE2 EP2 inh	CHT act confirm	HEK293 MP dye
CC[C@@H](Cn1nc(-c2cccs2)ccc1=O)NC(=O)C1CCCCC1	x	x	-1	9	x	x
CN1CCCCc2c1nc1ccccc1c2N (tested in a mixture with another compound)	i	8.6*	2	5	23*	-48*
O=C(Cn1ncc2c3ccccc3n(Cc3ccccc3F)c2c1=O)NCCCN1CCCC1=O	i	i	x	x	x	x
O=c1c2c3c(sc2n2cnnc2n1CCc1ccccc1)CCCC3	i	i	-50	17	x	x
Cc1ccccc1Cn1nc(C)c(NC(=O)c2noc3c2CCCC3)c1C	i	i	9	3	x	x
O=C(Nc1ccccc1N1CCCC1)c1ccco1	i	i	30	15	x	x
CCn1c(CNc2ccc(C(=O)O)cc2)nc2ccccc21	i	i	-2	8	x	x
Cc1ccc(-c2cc(C(=O)Nc3sc4c(c3C#N)CCCC4)no2)cc1	x	x	-8	4	x	x
CCN1CCN(c2nc3c(c(=O)[nH]c(=O)n3C)n2CCCSc2ncccn2)CC1	i	7.5*	5	10	50*	-55*
Cc1ccc(-c2csc3ncnc(-n4nnc5ccccc54)c23)cc1C	i	i	52	5	x	x
COc1ccccc1C1(O)CCCN(CC(O)c2ccc3c(c2)CCO3)C1 (stereo unspecified)	x	x	-52	6	x	x
CCOC(=O)Cc1csc(NC(=O)CSc2nc3cc(C)ccc3cc2C#N)n1	x	x	16	9	x	x
CCOc1ccc2[nH]c(=O)c(C(c3nnnn3CCOC)N3CCC(C)CC3)cc2c1 (stereo unspecified)	x	x	-10	14	x	x
COC(=O)C1=C(C)N(Cc2ccccc2)C(=NCc2ccc(OC)cc2)N[C@H]1c1cccc(F)c1	i	i	x	x	20*	i
CCN1CCN(c2cc(N3CCN(C(=O)c4ccco4)CC3)c3c4c(onc24)-c2ccccc2C3=O)CC1	i	i	x	x	25*	-52*
CC(C)C1Oc2ccccc2N(CC(=O)NC2CCCCC2)C1=O (stereo unspecified)	i	i	x	x	9.8*	i
COc1cccc(C(c2nnnn2C(C)(C)C)N2CCC(C(N)=O)CC2)c1OC (stereo unspecified)	x	x	7	9	x	x
O=C(c1cccc(Cl)c1)N1CCC(=O)N(C(COCc2ccccc2)Cc2ccccc2)CC1 (stereo unspecified)	i	6.3*	37	10	29*	i
CCOC(=O)CSc1nc2cc(OCC)ccc2cc1C#N	i	i	39	12	x	x
O=C(C1CCCCC1)N1CCc2c(nc(N3CCOCC3)[nH]c2=O)C1	x	x	-23	6	x	x
O=C(NCCc1c[nH]c2ccccc12)c1ccccc1	i	i	x	x	x	x
CC1(C)Cc2c(sc3nc4n(c(=N)c23)CCC4)CO1	i	8.5*	-3	10	50*	-63*
Cn1nnc2cc(C(=O)Nc3cccnc3)ccc21	i	6.7*	3	4	52*	-34*
COc1ccc(C(=O)CC2(O)C(=O)N(CCCC#N)c3ccccc32)cc1 (stereo unspecified)	x	x	-43	10	x	x
CC(=O)N=c1c(C#N)cc2c(=O)n3ccccc3nc2n1CCCOC(C)C	i	i	-9	12	x	x
